# Screening results deposited in PubChem by Broad Institute.
# p53 PUMA act: re-activators of the mutant p53 pathway; activation, % at 9.98 µM; 28,000 tested, 1.5% active; SW480 PUMA-promoter luciferase, p53 mutant reactivation; in the data active means activation above about 52%
# ID4 binder: binds human ID4 protein on microarray | P47928 | small molecule microarray, Flag-ID4 binding, fluorescence F/B | calls only | 31,000 tested, 1.2% active | AID 624137; call rule not given here;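 further: a binder raises fluorescence above local background on the spot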
# Target sequence (P47928 whole entry, looked up): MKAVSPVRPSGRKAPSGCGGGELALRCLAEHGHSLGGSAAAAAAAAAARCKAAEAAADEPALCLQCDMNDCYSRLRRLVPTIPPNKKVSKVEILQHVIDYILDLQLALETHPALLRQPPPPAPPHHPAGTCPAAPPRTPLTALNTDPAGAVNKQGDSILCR
# Active calls of the source: *; i = inactive; / = no result shown; + = active, no number. Compounds with a hit are over-represented: about 2.3% of the library has one in this group of screens.
SMILES,p53 PUMA act,ID4 binder
COc1ccc2cc(Br)ccc2c1CC(=O)Nc1cccnc1,-5,i
COc1ccc(S(=O)(=O)N(C)CC(=O)Nc2ccc(Br)cc2F)cc1Cl,12,i
Cc1ccc(C)c(S(=O)(=O)/N=C(\c2ccccc2)N(C)C)c1,-4,i
CCOC(=O)c1c(NC(=O)CSc2nc(C)ccc2C#N)sc2c1CCC2,-7,i
COc1ccc(NC(=O)CSc2nnc(-c3ccc(NC(=O)c4ccc(C)cc4)cc3)n2C)cc1Cl,-53,i
COc1ccc(-c2oc(NC(=O)Cc3ccc(OC)c(OC)c3)c(C#N)c2-c2ccc(OC)cc2)cc1,-7,i
COc1c2c(cc3oc(CO[C@@H]4O[C@H](CO)[C@@H](O)[C@H](O)[C@H]4O)cc(=O)c13)OC(C(C)(C)O)C2 (some centres undefined),11,i
O=C(Cn1cnc2ccccc2c1=O)NCc1ccco1,2,i
C[C@@H]1CCCCO[C@H](CN(C)C(=O)c2ccncc2)[C@@H](C)CN([C@H](C)CO)C(=O)c2cc(NS(=O)(=O)c3ccccc3)ccc2O1,2,i
COc1cc(OC)nc(NC(=O)CSc2nc3ccccc3o2)n1,-17,i
CC(C)(C)c1ccc(OCC(=O)Nc2cccnc2)c(Br)c1,70*,i
CCCc1ccc(-c2cc(C(=O)NCc3cnn(C)c3)c3ccccc3n2)cc1,106*,i
Cn1c(=O)c2c(ncn2CC(=O)Nc2ccc(Br)cc2F)n(C)c1=O,-9,i
CCCC(=O)n1nc(-c2ccc(Cl)cc2)nc1NCc1ccco1,107*,i
O=C(O)[C@H]1O[C@@H](Oc2c(-c3ccccc3)cc(O)c(-c3ccccc3)c2O)[C@H](O)[C@@H](O)[C@@H]1O,/,i
Cc1ccccc1-n1ccc(=O)[nH]c1=O,-4,i
COc1ccc(-c2csc3ncn(CC(=O)Nc4sc5c(c4C#N)CCC5)c(=O)c23)cc1OC,-8,+
Cc1[nH]c2ccccc2c1C(=O)CCC(=O)O,-4,+
Cc1cc(Nc2cnn(-c3nc4ccccc4o3)c(=O)c2Cl)ccc1Br,-16,i
COc1ccc(NC(=O)CSc2nnc(-c3ccncc3)o2)cc1,4,i
CCSc1ccccc1C(=O)Nc1ccc(S(=O)(=O)Nc2ncccn2)cc1,0,i
CC(C)=CCC/C(C)=C/CC/C(C)=C/CSc1ncn[nH]1,6,i
Cc1noc(C)c1S(=O)(=O)N(C)C[C@@H]1OCCCC[C@@H](C)Oc2ccc(NC(=O)CCCN(C)C)cc2C(=O)N([C@H](C)CO)C[C@@H]1C,1,i
Cc1ccc2c(CC(=O)NCc3ccco3)coc2c1C,-24,i
C[C@@H]1CN([C@H](C)CO)S(=O)(=O)c2ccc(-c3cccc(C(=O)N(C)C)c3)cc2O[C@H]1CN(C)C(=O)Nc1ccc(F)cc1,10,+
SMILES,p53 PUMA act,ID4 binder
COc1cccc2cc(C(=O)C3C(=O)C(=O)N(c4cc(C)on4)C3c3ccccc3)oc12 (centres undefined),-41,i
CCN(CC(=O)Nc1cc(Cl)ccc1OC)S(=O)(=O)c1ccc(C)cc1,2,i
CCN(CC(=O)O)S(=O)(=O)c1ccc2ccccc2c1,-1,i
CC(=O)c1cccc(N(CC(=O)Nc2ccc(F)cc2F)S(C)(=O)=O)c1,60*,i
C[C@@H]1CN([C@@H](C)CO)C(=O)Cc2cc(NS(=O)(=O)c3ccccc3)ccc2O[C@H]1CN(C)C(=O)Nc1ccccc1,6,+
COc1cc(Cl)c(C(Nc2ccccn2)c2cc(Cl)c3cccnc3c2O)cc1OC (centres undefined),-24,i
COc1ccc(S(=O)(=O)N(C)CC(N)=O)cc1Cl,7,i
CC(C)Cc1ccc(/C=C/C(=O)N2CCOCC2)cc1,81*,i
COc1ccc(-c2ccc3c(c2)O[C@@H](CN(C)C(=O)Nc2ccccc2F)[C@@H](C)CN([C@H](C)CO)S3(=O)=O)cc1,-18,/
O=C(O)CCCc1c[nH]c2ccccc12,-10,+
O=C(CSc1nnc(-c2ccncc2)o1)Nc1ccccc1,31,i
Nc1nnc(SCC(=O)c2ccc3ccccc3c2)s1,95*,i
COc1ccc(OCC(=O)Nc2ccc3nn(-c4ccc(Cl)cc4)nc3c2)cc1,39,i
CC1(C)C=Cc2cc3ccc(=O)oc3cc2O1,58*,/
N#CCCSc1nnc(-c2cccnc2)n1Cc1ccccc1,-12,i
CNC[C@H]1Oc2ccc(NC(=O)Cc3cn(C)c4ccccc34)cc2CC(=O)N([C@@H](C)CO)C[C@H]1C,-9,+
C[C@@H]1CN([C@H](C)CO)S(=O)(=O)c2ccc(-c3ccc(C(=O)N(C)C)cc3)cc2O[C@@H]1CN(C)Cc1ccc2c(c1)OCO2,-15,+
O=C(CSc1nc2ccccc2s1)Nc1ccc(N2CCOCC2)c(Cl)c1,0,i
CNC[C@@H]1Oc2ncc(C3=CCCC3)cc2C(=O)N([C@@H](C)CO)C[C@@H]1C,17,i
Cc1cccc(NC(=O)c2cc(NC(=O)C3CCCCC3C(=O)O)ccc2N2CCCCC2)c1 (centres undefined),-16,i
Cc1ccc(C)c(N(CC(=O)Nc2ccc(Br)c(Cl)c2)S(C)(=O)=O)c1,-2,i
CC(=O)Nc1ccc(C(=O)CSc2nc(-c3ccccc3)cs2)cc1,88*,i
COc1ccc(Cl)cc1NC(=O)C(C)N(c1ccc(C)cc1)S(C)(=O)=O (centres undefined),2,i
O=C(CSc1nc2[nH]ncc2c(=O)n1-c1ccccc1)Nc1nsc(-c2ccccc2)n1,-15,i
CCOC(=O)c1c(NC(=O)c2ccc(-c3ccccc3[N+](=O)[O-])o2)sc2c1CCCC2,-6,i
SMILES,p53 PUMA act,ID4 binder
Cc1[nH]c2ccccc2c1C(=O)CSc1nnc(N)s1,1,i
CCc1sc(-c2ccc(Cl)cc2)nc1C(=O)OC,36,i
Cn1c(CSc2ccnc3cc(Cl)ccc23)nnc1SCC(=O)c1ccc(Cl)s1,8,i
Cc1ccc2oc(C(=O)Nc3sc4c(c3C(=O)NC3CCS(=O)(=O)C3)CCC4)c(C)c2c1 (centres undefined),-10,i
COc1cc(/C=C/c2cc(O)cc(O)c2)ccc1O[C@@H]1O[C@H](CO)[C@@H](O)[C@H](O)[C@H]1O,66*,i
Nc1nc(SCC(=O)c2ccccc2)nc2sc3c(c12)CCC3,113*,i
CC(=O)C(C)Sc1ncnc2sc(-c3ccccc3)cc12 (centres undefined),73*,i
COC(=O)c1c(NC(=S)Nc2ccc([N+](=O)[O-])cc2OC)sc(C)c1C,0,i
CC1(C)Cc2c(sc3c2c(=O)n(-c2cccc(Cl)c2)c2nnc(SCC(=O)Nc4cccc(Cl)c4)n32)CO1,4,i
